Records with an inconclusive call do not appear. A call without a number means that no potency is given here. The source made the active and inactive calls. Calls come from the whole dose curve; as a rule, active = well fitted activation curve with a large enough effect in the repeat runs; inconclusive = weak or mixed curves; inactive = flat fitted curve, though single readings scatter.
assay: A CellTox Green Cytotoxicity Assay to monitor cytotoxicity in HepG2 cells - 40 hour (AID 1224879); settings: CellTox Green fluorescence; series mostly up to 76.8 µM; note: nearly all actives have a fitted effect of over 40% in size
Text: National Center for Advancing Translational Sciences [NCATS]
NIH Chemical Genomics Center [NCGC]
U.S. Environmental Protection Agency [EPA]
National Institutes of Environmental Health Sciences [NIEHS]
National Toxicology Program [NTP]
Cell-based models are critical for drug discovery. Determining the natural cytotoxic effects resulting from test compounds is an essential research activity. A CellTox Green Cytotoxicity Assay to monitor cytotoxicity in real time of continues cell culture during 40 hours of the compound treatment was used to screen Tox21 10K library compounds in HepG2 cells. CellTox Green Cytotoxicity Assay is a nonlytic, homogeneous, biofluorescent method to measure cytotoxicity in cell culture after experimental manipulation. The assay system uses a proprietary asymmetric cyanine dye that is excluded from viable cells but preferentially stains the dead cell's DNA. […] Viable cells produce no appreciable increases in fluorescence. Therefore, the fluorescence signal produced by the binding interaction with dead cell DNA is proportional to cytotoxicity.
The mixture of HepG2 cell suspension and reagents were dispensed at 600cells/6 ul/well in 1536-well tissue culture treated black solid bottom plates using a Multidrop dispenser. After the assay plates were incubated at a 37 C/5% CO2 incubator for 5 hours, 23 nL of compounds dissolved in DMSO, positive and negative controls was transferred to the assay plate by a pintool work station. The plates were incubated at 37 C for 40 hours. The fluorescence intensity were measured at 0h, 8h, 16h, 24h, 32h and 40h time points using ViewLux plate reader during compound treatment.
Potency is the fitted concentration of half-maximal effect.

| SMILES | Potency | cytotoxicity increase |
| --- | --- | --- |
| O=S(=O)(Oc1ccc(Cl)cc1)c1ccccc1 | inactive |  |
| CCCCC | inactive |  |
| Cc1cccc(Nc2ccccc2)c1 | 38.9 µM (active) |  |
| CC(CC=O)c1ccccc1 (stereo not given) | inactive |  |
| CCCCc1ncc(/C=C(\Cc2cccs2)C(=O)O)n1Cc1ccc(C(=O)O)cc1 | inactive |  |
| COS(=O)(=O)C(F)(F)F | inactive |  |
| c1ccc(-c2ccccn2)nc1 | inactive |  |
| CCCCC(CC)COC(=O)COc1ccc(Cl)cc1Cl (stereo not given) | inactive |  |
| O=P(O)(OCc1ccccc1)OCc1ccccc1 | inactive |  |
| O=CC1CC=CCC1 (stereo not given) | inactive |  |
| C#Cc1cccc(Nc2ncnc3cc(OCCOC)c(OCCOC)cc23)c1 | inactive |  |
| O=C(OCCc1ccccc1)c1ccccc1 | inactive |  |
| CCCCc1nc2cccnc2n1Cc1ccc(-c2ccccc2-c2nnn[nH]2)cc1 | inactive |  |
| Clc1ccc(Cn2c(CN3CCCC3)nc3ccccc32)cc1 | inactive |  |
| O=C1[C@H]2CCCC[C@H]2C(=O)N1CCCCN1CCN(c2nsc3ccccc23)CC1 | inactive |  |
| COCCCN1CCC(NC(=O)c2cc(Cl)c(N)c3c2OCC3)CC1 | inactive |  |
| CCCCCCCN | inactive |  |
| NCC(=O)CCC(=O)O | inactive |  |
| CNC(=O)CN(CCN(CCN(CC(=O)[O-])CC(=O)NC)CC(=O)[O-])CC(=O)[O-].O.[Gd+3] | inactive |  |
| COc1ccc(-c2nc3ccc(C4=NNC(=O)CC4C)cc3[nH]2)cc1 (stereo not given) | 21.3 µM (active) |  |

| SMILES | Potency | cytotoxicity increase |
| --- | --- | --- |
| NCCCN1CCOCC1 | inactive |  |
| CC[N+](C)(CC)CCOC(=O)C(O)(c1ccccc1)C1CCCCC1 (stereo not given) | inactive |  |
| Cc1cccc(C)c1OCC(=O)N[C@@H](Cc1ccccc1)[C@@H](O)C[C@H](Cc1ccccc1)NC(=O)[C@H](C(C)C)N1CCCNC1=O | inactive |  |
| O=[N+]([O-])c1ccc(NCCO)c(OCCO)c1 | inactive |  |
| CCO[Si](CCCCl)(OCC)OCC | inactive |  |
| COc1cc2c(cc1OC)C(C(C(=O)N(CCc1ccc(OC)c(OC)c1OC)CCc1ccc(OC)c(OC)c1OC)c1ccccc1)=NCC2 (stereo not given) | inactive |  |
| O=C(O)c1ccc(-n2nc(-c3ccccc3O)nc2-c2ccccc2O)cc1 | inactive |  |
| C=C1[C@H]2CC[C@@H]3[C@H]2C(C)(C)CCC[C@]13C | inactive |  |
| Clc1ccc2c(c1)CCc1cccnc1C2=C1CCNCC1 | 23.9 µM (active) |  |
| CCCC(=O)Nc1ccc(O)c(C(C)=O)c1 | inactive |  |
| COc1cc(Cl)c(OC)cc1N | inactive |  |
| OC(CN1CCC(Cc2ccc(F)cc2)CC1)c1ccc(Cl)cc1 (stereo not given) | 23.9 µM (active) |  |
| CC(=O)[O][Al][O]C(C)=O | inactive |  |
| CC1CCC(=O)C1=O (stereo not given) | inactive |  |
| CCCCCCCCCCCc1ccccc1 | inactive |  |
| O=C(O)CNCC(=O)O |  | -10.4% [at 6.97 µM] (inactive) |
| C=C1C(=C/C=C2\CCC[C@]3(C)[C@@H]([C@H](C)/C=C/[C@@H](O)C4CC4)CC[C@@H]23)C[C@@H](O)C[C@@H]1O | inactive |  |
| CC(C)(C)Cl | inactive |  |
| C/C=C(/C(=C/C)c1ccc(OC(C)=O)cc1)c1ccc(OC(C)=O)cc1 | inactive |  |
| COc1cc2nc(N(C)CCCNC(=O)C3CCCO3)nc(N)c2cc1OC (stereo not given) | inactive |  |

Reference: PubChem BioAssay (Tox21)
